These results are taken from PubChem BioAssay (Tox21).

Inconclusive results are not listed. A number with no mark means an inactive call. Activity calls are given as the source filed them. Calls come from the whole dose curve; as a rule, active = well fitted inhibition curve with a large enough effect in the signal ratio in the repeat runs (not every such curve was filed as active); inconclusive = weak or mixed curves, or effect the other way; inactive = no such curve, though single readings can be large or run the other way; the % refers to the signal ratio.
% is set by controls: 0 for no effect and ±100 for the full control effect.

Sequence of Vitamin D3 receptor (Homo sapiens) (P11473 whole entry, looked up): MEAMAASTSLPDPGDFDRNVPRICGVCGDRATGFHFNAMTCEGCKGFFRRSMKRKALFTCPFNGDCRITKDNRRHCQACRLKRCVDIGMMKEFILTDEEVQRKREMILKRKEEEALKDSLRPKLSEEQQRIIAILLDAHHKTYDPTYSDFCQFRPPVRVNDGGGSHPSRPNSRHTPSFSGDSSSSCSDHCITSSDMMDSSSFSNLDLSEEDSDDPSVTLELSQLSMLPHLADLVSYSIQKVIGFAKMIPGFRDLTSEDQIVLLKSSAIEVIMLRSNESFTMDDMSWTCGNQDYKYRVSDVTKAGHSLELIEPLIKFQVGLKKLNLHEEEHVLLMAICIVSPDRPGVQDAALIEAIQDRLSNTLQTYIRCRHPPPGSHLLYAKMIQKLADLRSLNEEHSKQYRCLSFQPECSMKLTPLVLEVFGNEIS

The target in this assay is Vitamin D3 receptor (Homo sapiens) (UniProt P11473). The experiment in a line: qHTS assay to identify small molecule antagonists of the vitamin D receptor (VDR) signaling pathway (AID 743223). The settings on record: VDR-UAS-bla HEK293T, beta-lactamase FRET ratio, 16 h; series mostly up to 61 µM. The source says:
U.S. Tox21 Program National Center for Advancing Translational Sciences [NCATS] NIH Chemical Genomics Center [NCGC] U.S. Environmental Protection Agency [EPA] National Institutes of Environmental Health Sciences [NIEHS] National Toxicology Program [NTP] U.S. Food and Drug Administration [FDA] Tox21 Assay Overview: The vitamin D receptor (VDR), a member of nuclear hormone receptor superfamily, plays a critical role in calcium homeostasis and bone metabolism. It is also involved in cell differentiation and growth, and thrombogenicity.
Tox21 Assay Protocol Summary: VDR-bla cells were dispensed at 2,000 cells/5 uL of assay medium per well into black wall/clear-bottom 1536-well plates using a Multidrop Combi (Thermo Fisher Scientific, Waltham, MA) dispenser. After the assay plates were incubated at a 37C and 5% CO2 for 4 h, 23 nL of compounds dissolved in DMSO, positive controls or DMSO only was transferred to the assay plate by a Pintool station (Kalypsys, San Diego, CA), followed by addition of 1 uL of 1alpha, 25-Dihydroxy Vitamin D3 (3 nM, final concentration in the wells) using a Bioraptr Flying Reagent Dispenser (FRD) workstation (Beckman Coulter, Indianapolis, IN). The plates were incubated at 37C and 5% CO2 for 16 h, and then 1 uL of LiveBLAzerTM B/G FRET substrate was added using a Bioraptr FRD. The plates were incubated at room temperature for 2 h and fluorescence intensity was measured by an Envision plate reader (PerkinElmer, Shelton, CT).
Turning to `O=C1CCCN1C1CCCCC1`, the outcome was inactive.
In the case of `N[C@H](C(=O)O)c1ccc(O)cc1`, the result was inactive.
Regarding `NS(=O)(=O)c1cc2c(cc1Cl)NC(C1CC3C=CC1C3)NS2(=O)=O` (stereo not given), the outcome was inactive.
With `CC1(C)CO[C@@H](CC(=O)O)CN1`, the outcome was inactive.
As for `COc1ccc2c(c1)CCCC2=O`, the outcome was inactive.
`C=CCOCC(CC)(CO)COCC=C`: the outcome was inactive.
For `N[C@@H](C(=O)N[C@@H]1C(=O)N2C(C(=O)O)=C(Cl)CS[C@H]12)c1ccccc1`, the activity change, negative = inhibition was 2.28% [at 6.95 µM].
With `CCC(C)S` (stereo not given), the activity change, negative = inhibition was 0.31% [at 3.11 µM].
Consider `CN(C)CCCSc1ccccc1NC(=O)/C=C/c1ccccc1`, for which the outcome was inactive.
`CN(C(=O)c1c(O)c2ccccc2n(C)c1=O)c1ccccc1`: the outcome was inactive.
Turning to `CCSC(=O)N(CC(C)C)CC(C)C`, the result was inactive.
On the same count and under the same terms, in the case of `CCOC(=O)c1c(C)n(C)c2ccc(O)cc12` it was “inactive”; in that of `CC/C=C\CCOC(C)=O`, “inactive”.
On the same count and under the same terms, in the case of `C[C@H](NC(CCc1ccccc1)C(=O)O)C(=O)N1CCC[C@H]1C(=O)O` (stereo not given in full) it was “inactive”; in that of `OC[C@]1(O)OC[C@@H](O)[C@H](O)[C@@H]1O`, “inactive”.
As to `COCCCOCCCOC`, the outcome was inactive.
As to `Brc1c(NC2=NCCN2)ccc2nccnc12`, the outcome was inactive.
Same read-out and setting: in the case of `N#Cc1ccc(C2CCCc3cncn32)cc1` (stereo not given) it was “inactive”.
For `CC(C)NC(=O)NC(C)C`, the outcome was inactive.
Regarding `CCOc1ccc(C(=O)OCCN(CC)CC)cc1`, the outcome was inactive.
For `CCN(Cc1ccncc1)C(=O)C(CO)c1ccccc1` (stereo not given), the result was inactive.
Regarding `CS(=O)(=O)O`, the outcome was inactive.
The same measure, in the same setting: in the case of `CCC=O` it was “inactive”; in that of `Oc1ccc(C2CNCCc3c2cc(O)c(O)c3Cl)cc1` (stereo not given), “inactive”; in that of `CC(C)=CCCC(C)CC(=O)O` (stereo not given), “inactive”.
Still for that read-out and setting: in the case of `NS(=O)(=O)c1cc(C(=O)O)cc(N2CCCC2)c1Oc1ccccc1` it was “inactive”; in that of `O=c1n(CCO)c(=O)n(CCO)c(=O)n1CCO`, “inactive”.
`Cn1cc(S(C)=O)c(=O)c2ccc(F)cc21` (stereo not given): the result was inactive.
Turning to `OC(CCN1CCCCC1)(c1ccccc1)C1CC2C=CC1C2` (stereo not given), the outcome was inactive.
Same read-out and setting: in the case of `CCN1CCC[C@H]1CNC(=O)c1cc(S(N)(=O)=O)ccc1OC` it was “inactive”.
As for `Nc1ccc(S(=O)(=O)Nc2ccnn2-c2ccccc2)cc1`, the outcome was inactive.
Consider `CCCCC(CC)COC(=O)c1ccccc1O` (stereo not given), for which the outcome was inactive.
On to `N=C(N)c1ccc2cc(OC(=O)c3ccc(N=C(N)N)cc3)ccc2c1`, for which the result was inactive.
As to `COC(=O)NN`, the outcome was inactive.
Regarding `C=COCC1CCC(CO)CC1` (stereo not given), the outcome was inactive.
For `c1cnc(N2CCN(Cc3ccc4c(c3)OCO4)CC2)nc1`, the outcome was inactive.
For `Cc1ccc(Cl)cc1Cl`, the result was inactive.
For the compound `CC(C)CCCC(C)N` (stereo not given), the outcome was inactive.
The same measure, in the same setting: in the case of `CC1(C)C(O)C(C)(C)C1O` (stereo not given) it was “inactive”.
Consider `NC(=O)c1cn(Cc2c(F)cccc2F)nn1`, for which the outcome was inactive.
